Source: PubChem BioAssay
Sampled rows, rich in hits. Any-hit rate of the full collection: about 7.1%.
p53 reactivator = restores transcriptional activity of mutant p53; H1299 p53-A138V BP100-luciferase reporter, luminescence, 24 h; Potency, µM (series often up to 92.2 µM), for the others: at the highest dose activity change, positive = activation, actives largely listed as activators; 320,000 compounds, 0.063% hits; AID 504706; note: % of control where 0% means no effect; nearly all actives have a fitted effect of over 45% in size
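H1299 (p53-null), stable ts p53-A138V + BP100-Luc; 1000 cells/well, Opti-MEM/10% FBS; cpd 4 pt, 1:5; 24 h, 37 deg C, 5% CO2; detection reagent 10 min RT; luminescence.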
SW480 rerep = DNA re-replication induction in SW480 cells; 340,000 compounds, 1.8% hits; SW480 DNA re-replication, Hoechst DNA content imaging, 48 h; Potency, µM (titrated, usually from 46.1 µM), for inactives: top-dose re-replication activation, most hits filed as activators; note: % of control where 0% means no effect; nearly all actives have a fitted effect of over 55% in size
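Per well, 250 cells were exposed to pinned compound for 48 hr. Nuclear DNA was visualised with Hoechst (40 min, 37 C) and total object intensity recorded by fluorescence scanning.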
A-T KAP1 phos = candidate therapy for ataxia-telangiectasia | Potency, µM (highest dose often 57.5 µM), for inactives: top-dose activation, hits mostly activators | 320,000 compounds, 0.19% hits | AID 485349 | F2112 A-T fibroblasts, KAP-1 phosphorylation AlphaLISA; neocarzinostatin DNA damage 30 min before lysis; note: % of control where 0% means no effect; nearly all actives have a fitted effect of over 45% in size
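hTERT-immortalized A-T patient fibroblasts (F2112), 500 cells/well in OPTI-MEM, 1% FBS, got compounds for 60 min, then NCS for 30 min at 37C. Lysates were then assayed for phospho-KAP-1 by AlphaLISA (anti-pKAP1 donor, anti-KAP1 acceptor beads), 6 hr at 25C.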
ELG1 genotoxic = genotoxicity induction in ELG1-luciferase HEK293T cells; 330,000 compounds, 1.3% hits; Potency, µM (doses to about 46 µM), for inactives: top-dose activity change, positive = activation, actives largely listed as activators; HEK293T ELG1-luciferase reporter, luminescence, 16 h; AID 504466; note: % of control where 0% means no effect; nearly all actives have a fitted effect of over 60% in size
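Cells (2,000/well) expressing the ELG1-luciferase fusion are dosed by pin tool and kept 16 hr at 37 °C, 5% CO2. Signal comes from ONE-Glo luciferase reagent after 30 min at room temperature.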
ELG1 repair inh = ELG1-dependent DNA repair inhibition. Potency, µM (titrated, usually from 46.1 µM), without a hit: at the highest dose activity change, negative = inhibition, usual class: inhibitors. HEK293T ELG1-luciferase reporter, luminescence, 16 h; DNA damage induced by 5-fluorouridine. AID 504467. 330,000 compounds, 2.3% hits; note: % is set by controls: 0 for no effect and ±100 for the full control effect; nearly all actives have a fitted effect of over 55% in size
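HEK293T cells expressing luciferase-tagged ELG1 (2,000/well) received 5-Fluorouridine plus compound or DMSO for 16 hr at 37 °C. Luciferase was read by ONE-Glo luminescence after 30 min at room temperature.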
MCF10A rereplic = inducers of DNA re-replication in MCF 10A breast cells. MCF 10A DNA re-replication, Hoechst nuclear intensity, 48 h. Potency, µM (doses to about 46.1 µM), for inactives: at the highest dose activity, positive = re-replication, usual class: activators. 350,000 compounds, 2.9% hits. AID 624296; note: % of control where 0% means no effect; nearly all actives have a fitted effect of over 50% in size
Starred values were filed as active, the others as inactive; ? = inconclusive; . = no result given; [ ] = another dose, or the depositor's remark. Calls come from the whole dose curve; as a rule, active = well fitted curve in the direction sought with a large enough effect; inconclusive = small, poorly fitted or top-dose-only effect, or another doubt; inactive = no such curve, though single readings can be large; an effect the other way counts as inactive or inconclusive. Potency is the fitted concentration of half-maximal effect.

SMILES | p53 reactivator | SW480 rerep | A-T KAP1 phos | ELG1 genotoxic | ELG1 repair inh | MCF10A rereplic
CCN(Cc1ccccc1)C(=O)CCS(=O)(=O)c1ccc2c(c1)CCN2C(C)=O | -5% | 4% | 4% | -6% | 4% | 0%
C[C@@H](c1ccccc1)N1C[C@H]2CCCN2c2cc(Br)ccc2S1(=O)=O | 11% | 16µM* | -55% | -6% | ? | 7.3µM*
NS(=O)(=O)c1ccc(CCN2C(=O)/C(=C\c3ccc(Cl)cc3)SC2=S)cc1 | 9% | ? | -1% | 2% | -9% | 10µM*
CCOC(=O)c1ccccc1O | . | -6% | . | . | . | 5%
CCN(CC)C(=O)Oc1ccc2c(=O)c(-c3ccc(OC)cc3)coc2c1 | 9% | ? | 2% | 1% | ? | 13µM*
COC(=O)c1cc(C#N)c(N2CCN(C)CC2)nc1C | -12% | -70% | 1% | 3% | 12% | 21µM*
COc1cc(Cl)ccc1OCc1cc(C(=O)NCc2cc(C(C)C)no2)no1 | -4% | -1% | 9% | ? | ? | ?
Cc1cccc(NS(=O)(=O)c2ccc(C(=O)N3CCC3)cc2)c1C | -10% | -6% | -13% | -2% | 5% | 1%
O=C(NC(=S)Nc1ccc(N2CCCCC2)cc1)c1cccs1 | ? | ? | -7% | 2.9µM* | ? | ?
Cc1cc(C)c2c(N)c(C(=O)Nc3nccs3)sc2n1 | 5% | ? | 24% | 0.33µM* | ? | ?
Cc1ccc(-c2ccc(/C=N/NC(N)=S)o2)cc1 | ? | -14% | -3% | 12% | ? | ?
Cc1cccc(NC(=O)CSc2nc3ccccc3nc2N2CCCCC2)c1 | 24% | 28% | 6% | -1% | ? | ?
Cc1ccc(NC(=O)c2cc3ccccc3o2)cc1S(=O)(=O)N(C)C | ? | -2% | 1% | 2.6µM* | ? | 9%
COc1cc(C(=O)NNC(=O)COc2ccc(Cl)cc2)ccc1OCC(=O)N1CCOCC1 | -5% | -3% | 3% | 1% | 17% | 4%
CCN1CCN(CCC(=O)Nc2ccc(C)cc2)CC1 | 8% | ? | -1% | 1% | -3% | 1%
O=c1sc(Nc2ccccc2)nc2ccsc12 | 19% | 7% | 5% | 18µM* | ? | 3%
CCOC(=O)CC(Nc1nc(N2CCOCC2)nc(N2CCOCC2)n1)c1ccccc1Cl (stereo unspecified) | -1% | ? | -1% | -3% | 9.2µM* | ?
Cc1cc(N2C(=O)C(O)=C(C(=O)c3cc4ccccc4o3)C2c2ccc([N+](=O)[O-])cc2)no1 (stereo unspecified) | -5% | 2% | -19% | 5% | 2% | 1%
CN(c1ccccc1)S(=O)(=O)c1cc(C(=O)Nc2ccccc2N2CCOCC2)ccc1Cl | . | 6% | . | . | . | ?
O=C(NC1CCCCCC1)C(=S)N1CCOCC1 | -3% | -6% | -2% | -1% | 15% | -3%
CCCOc1ccccc1C1NC(=O)NC(C)=C1C(=O)OCc1ccccc1 (stereo unspecified) | -8% | 0% | 1% | -12% | 16µM* | -2%
Cc1cc(C(=O)CSc2ncccn2)c(C)n1-c1cccc(F)c1 | ? | 11% | 4% | 10µM* | ? | 26%
COc1ccc(S(=O)(=O)N2CCOCC2)cc1C(=O)N1CCCCC1 | -1% | -14% | 9% | 0% | ? | -3%
CCN(CCCNC(=O)Cn1ncc2c([nH]c3ccc(C)cc32)c1=O)c1ccccc1 | -2% | 1% | 4% | 0%[9.26 µM] | 29% | 2%
CCOC(=O)c1c(C)oc2c1c(CN1CCN(C(=O)OCC)CC1)c(O)c1ccccc12 | ? | -2% | 32µM* | ? | ? | ?
O=C1CC(c2ccc3c(c2)OCCO3)Oc2ccc([N+](=O)[O-])cc21 (stereo unspecified) | 36% | -4% | 1% | 0.65µM* | ? | 16µM*
O=C(NCC1CCCO1)c1nn2c(C(F)(F)F)cc(-c3cc(Br)cs3)nc2c1Br (stereo unspecified) | 5% | 5.8µM* | 5% | 9% | 12% | 15µM*
